# The campaign covered roughly 290,000 compounds. About 60 (0.02%) were called active. About 1% were inconclusive and are not listed. The rule behind the calls is not given here. The list is a sample of the results. Entries with a potency or affinity are not part of this list.
# Assay: West Nile virus antiviral activity, cell-based, CPE readout (AID 1621)
# Settings: West Nile virus-infected cells, at 10 µM, hits give high values
row,Compound,CPE inhibition
1,O=C(COc1ccc(S(=O)(=O)N2CCc3ccccc32)cc1Cl)NCc1ccccn1,-0.17% (inactive)
2,CCOc1ccc(NC(=O)C(C)O)c(NS(=O)(=O)c2ccc(CCNC(C)=O)cc2)c1 (configuration not stated),-0.27% (inactive)
3,O=C(CNS(=O)(=O)c1ccccc1)OCC(=O)c1ccc(Br)cc1,-0.68% (inactive)
4,CCOC(=O)C1C(=O)CC(C)(O)C(C(=O)OCC)C1c1ccc(NC(C)=O)cc1 (configuration not stated),0% (inactive)
5,O=C1CSC(c2cn(-c3ccccc3)nc2-c2ccccc2)N1Cc1ccco1 (configuration not stated),-0.03% (inactive)
6,O=C(NC1CCS(=O)(=O)C1)c1sc2ccccc2c1Cl (configuration not stated),1.04% (inactive)
7,CCCC1CCC(C(=O)Nn2cnc3ccccc3c2=O)CC1 (configuration not stated),0.33% (inactive)
8,Cc1[nH]c(=O)c(C#N)c(C)c1CCC(=O)NCc1ccc(Cl)cc1,0.96% (inactive)
9,Cc1nc(Cl)sc1C(=O)NC(C)c1ccc(Cl)cc1 (configuration not stated),-0.9% (inactive)
10,O=C1CN(C(=O)c2ccc(Cl)nc2)c2ccccc2N1,0.17% (inactive)
11,CC(C)(C)c1ccc(NC(=O)CSc2nnc(-c3n[nH]c4ccccc34)o2)cc1,0.07% (inactive)
12,Cc1cc(C)c2nc(N3CCCC(C(=O)NCCN4CCOCC4)C3)sc2c1 (configuration not stated),-0.73% (inactive)
13,Cc1cc(C)c2nc(N3CCCC(C(=O)NCCCN4CCOCC4)C3)sc2c1 (configuration not stated),-0.13% (inactive)
14,COC(=O)c1ccccc1NC(=S)N(Cc1ccc2c(c1)OCO2)Cc1cc2cc(C)ccc2[nH]c1=O,0.29% (inactive)
15,Cc1[nH]c(C(=O)O)c(C)c1C(=O)OC(C)C,0.13% (inactive)
16,CC(C(=O)NC(C)(C)C)N1C(=O)c2cccc3cccc(c23)C1=O (configuration not stated),-0.58% (inactive)
17,NCCNC(=O)c1c(NC(=O)c2ccccc2)sc2c1CCCC2,-0.62% (inactive)
18,CN(C)CCNC(=O)c1c(NC(=O)c2ccccc2)sc2c1CCCC2,2.53% (inactive)
19,CCc1cccc(NC(=O)C2CCCN2S(=O)(=O)c2cccc3cccnc23)c1 (configuration not stated),-0.25% (inactive)
20,O=C(NCc1cccs1)c1cc2c(s1)-c1ccccc1OC2,0.12% (inactive)
21,CCN1CCN(CCCNC(=O)c2cc3c(s2)-c2ccccc2OC3)CC1,35.2% (inactive)
22,O=C(NC1CC1)c1cc2c(s1)-c1ccccc1OC2,1.08% (inactive)
23,O=C(NCCCN1CCOCC1)c1cc2c(s1)-c1ccccc1OC2,0.21% (inactive)

row,Compound,CPE inhibition
1,Cc1cccc2c1-c1sc(C(=O)NCCCN3CCc4ccccc4C3)cc1CO2,-0.65% (inactive)
2,Cc1cccc2c1-c1sc(C(=O)NCCCN3CCCC(C)C3)cc1CO2 (configuration not stated),-0.27% (inactive)
3,CCCN1CCN(CCCNC(=O)c2cc3c(s2)-c2c(C)cccc2OC3)CC1,-0.21% (inactive)
4,Cc1cccc2c1-c1sc(C(=O)NCCCN3CCC(C)CC3)cc1CO2,1.03% (inactive)
5,CC1(C)SC2c3ccccc3C(=O)N2[C@@H]1C(=O)O (some centres not stated),1.57% (inactive)
6,COc1ccc(C2/C=C\CN(C(=O)OCc3ccccc3)CC(=O)N2Cc2ccc(F)cc2)cc1 (configuration not stated),-0.53% (inactive)
7,O=c1c2ccccc2cnn1Cc1cccc(Br)c1,0% (inactive)
8,COc1ccc(-c2noc(N3CCCC(C(=O)Nc4cc(F)ccc4F)C3)n2)cc1 (configuration not stated),-0.21% (inactive)
9,CCSc1nnc(Nc2ccccc2)s1,0.4% (inactive)
10,C/C(=N\NC(=O)c1nn(C)c(C)c1Br)c1ccc(NC(=O)c2ccc(C)s2)cc1,-0.9% (inactive)
11,Cc1ccc(S(=O)(=O)NC(C)CCc2ccccc2)cc1 (configuration not stated),-1.02% (inactive)
12,COc1cc2ccccc2cc1C(=O)NC(=S)Nc1nnn(C)n1,0.33% (inactive)
13,Cc1sc(/C=C2\C(=O)ON=C2c2ccccc2)cc1Br,0.35% (inactive)
14,CC(C)NC(=O)c1ccc(-c2ccc(Cl)c(C(F)(F)F)c2)o1,-0.86% (inactive)
15,CCOC(=O)C1C(c2cccs2)NC(=O)N(C)C1(O)C(F)(F)F (configuration not stated),-0.41% (inactive)
16,CCCCNC(=O)c1onc(CSc2cc(C)cc(C)c2)c1C(=O)NCCCC,-0.6% (inactive)
17,COCCNC(=O)c1onc(CSc2cc(C)cc(C)c2)c1C(=O)NCCOC,0.39% (inactive)
18,O=C(CC(=O)Nc1ccccc1C(=O)O)NNC(=O)Cc1ccccc1,-0.29% (inactive)
19,CN(C)C(=O)N1CCN(c2nc(-c3ccccc3)cs2)CC1,-0.36% (inactive)
20,O=C(CCCl)N1CCN(c2nc(-c3ccccc3)cs2)CC1,1.96% (inactive)
21,CCCNc1c(NC(=O)c2cccs2)c(=O)oc2ccccc12,-0.26% (inactive)
22,Cc1ccc(NC(=O)C(C)N2C(=O)c3ccccc3C2=O)cc1C (configuration not stated),0.2% (inactive)
23,CCOC(=O)CN1C(=O)N[C@@H](c2cccc(C(F)(F)F)c2)[C@H](C(C)=O)[C@H]1C,-0.43% (inactive)

row,Compound,CPE inhibition
1,CCN(CC)CCC(c1cc(OC)c(OC)c(OC)c1)c1c(OC)cc(OC)c2c(C)cc(=O)oc12 (configuration not stated),-0.13% (inactive)
2,CCN(CC)CCC(c1ccc(N(C)C)cc1)c1c(OC)cc(OC)c2c(-c3ccccc3)cc(=O)oc12 (configuration not stated),-0.46% (inactive)
3,CONC(=O)Nc1ccccc1[N+](=O)[O-],0.1% (inactive)
4,CCOC(=O)c1[nH]c2ccccc2c1NC(=O)C(C)(C)C,0.96% (inactive)
5,CCCC(=O)Nc1c(C(=O)OCC)[nH]c2ccccc12,0% (inactive)
6,Cc1ccc(Sc2c(C)nn(C(=O)c3cccc(S(=O)(=O)N4CCOCC4)c3)c2C)cc1,0.04% (inactive)
7,O=C(Nc1ccc(S(=O)(=O)Nc2nccs2)cc1)c1ccc(=O)[nH]c1,-0.06% (inactive)
8,CN1CCN(CC(=O)Nc2sc3c(c2C(=O)Nc2ccccc2)CCCC3)CC1,1.23% (inactive)
9,CCOc1ccc(NC(=O)c2c(NC(=O)CN3CCCC3)sc3c2CCC3)cc1,-0.99% (inactive)
10,CCOC(=O)c1c(N)c2cc([N+](=O)[O-])ccc2n1C,0.7% (inactive)
11,COCC(C)n1c(SCc2cc(C(=O)OC)c(C)o2)nc2ccccc2c1=O (configuration not stated),-0.56% (inactive)
12,CC(=O)c1ccc(N2CCN(c3ccc(S(=O)(=O)NCCN(C)C)cc3[N+](=O)[O-])CC2)cc1,-0.21% (inactive)
13,CC(=O)c1ccc(N2CCN(c3ccc(S(=O)(=O)NCCCN(C)C)cc3[N+](=O)[O-])CC2)cc1,-2.19% (inactive)
14,COCCn1nnnc1C(c1cccs1)N1CCN2CCCC2C1 (configuration not stated),0.23% (inactive)
15,CCOC(=O)c1c(NC(=O)CSc2cccc[n+]2[O-])sc(C(=O)Nc2ccccc2)c1C,-0.77% (inactive)
16,CCOC(=O)c1c(N)sc(C(=O)Nc2ccccc2)c1C,-0.25% (inactive)
17,Cc1cnc(NC(=O)Cc2cccs2)s1,0.29% (inactive)
18,COc1ccc(C2c3sc(=O)[nH]c3SC3C4CCC(C4)C23)cc1OC (configuration not stated),0.48% (inactive)
19,CCc1cc(C(=O)N2CCc3c([nH]c4ccccc34)C2c2ccc(OC)cc2F)no1 (configuration not stated),19.3% (inactive)
20,O=C(c1cc2ncccn2n1)N1CCc2c([nH]c3ccccc23)C1c1ccccc1F (configuration not stated),2.67% (inactive)
21,C=CCn1c(SCC(=O)NNC(=O)Nc2ccc(C)cc2)nnc1-c1ccccc1,0.45% (inactive)
22,c1ccc2c(c1)CN1CCCC1=N2,0.51% (inactive)
23,O=C1CN2C(=Nc3ccc(Br)cc3C2c2ccccc2)CCN1 (configuration not stated),-0.54% (inactive)

row,Compound,CPE inhibition
1,CCN1CCc2nc3ccccc3c(C(=O)Nc3ccc(F)cc3)c2C1,-0.07% (inactive)
2,Cc1ccc(OCC(O)Cn2c(N3CCCCC3)nc3c2c(=O)[nH]c(=O)n3C)cc1C (configuration not stated),-0.27% (inactive)
3,CCOC(=O)NN1C(=O)c2ccccc2NC1c1ccccn1 (configuration not stated),0.09% (inactive)
4,O=C(Nc1ccccc1N1CCCC1)c1ccccc1Cl,-1.13% (inactive)
5,Cc1ccccc1/C=N/N1C(=O)CSC1=S,0.91% (inactive)
6,Cc1ccc2[nH]c(=O)c(CN(CCCN(C)C)C(=O)Nc3cccc(Cl)c3)cc2c1,-1.48% (inactive)
7,Cc1ccc2cc(CN(CCN(C)C)C(=O)Nc3ccc(Cl)cc3)c(=O)[nH]c2c1,2.9% (inactive)
8,NC(=O)c1ccc(NC(=O)CSc2nnc(-c3cccnc3)n2Cc2ccco2)cc1,-0.08% (inactive)
9,c1ccc(COC2CCCN(Cc3nc(Cc4ccccc4)no3)C2)cc1 (configuration not stated),-1.71% (inactive)
10,CC(=O)Oc1ccc2occ(-c3ccccc3)c2c1,-0.4% (inactive)
11,CCN(CC)S(=O)(=O)c1ccc(NC(=O)c2cc(-c3ccccc3)nc3ccccc23)cc1,-0.41% (inactive)
12,CCN(CC)S(=O)(=O)c1ccc(C(=O)O)cc1,0.13% (inactive)
13,CCOC(=O)C1(Cc2ccccc2C(F)(F)F)CCN(C2CCCC2)CC1,-0.59% (inactive)
14,CCOC(=O)C1(Cc2ccccc2C(F)(F)F)CCN(C2CCN(C(C)=O)CC2)CC1,-1.08% (inactive)
15,CC1CCC2C(=O)N(c3cccc(C(=O)Nc4ccccc4Cl)c3)C(=O)C2C1 (configuration not stated),0.29% (inactive)
16,Cc1ccc(S(=O)(=O)c2nc(-c3cccs3)oc2SCC(N)=O)cc1,2.11% (inactive)
17,Cc1c(NC(=O)COC(=O)c2cc(-c3cccc4ccccc34)nc3ccccc23)c(=O)n(-c2ccccc2)n1C,-0.96% (inactive)
18,COc1ccc2cc(-c3cc(C(=O)OCC(=O)Nc4c(C)n(C)n(-c5ccccc5)c4=O)c4ccccc4n3)ccc2c1,-0.17% (inactive)
19,COc1ccc(NS(=O)(=O)c2ccc(O)c(NC(=O)c3ccc(S(=O)(=O)N4CCCCCC4)cc3)c2)cc1,2.03% (inactive)
20,COc1ccc(/C(N)=N/OC(=O)c2ccc(Br)o2)cc1,0% (inactive)
21,CCn1c(SCC(=O)C(C)(C)C)nnc1-c1cccnc1,-0.07% (inactive)
22,CNC(=O)C1CCN(S(=O)(=O)c2c(C)noc2/C=C/c2ccccc2F)CC1,-1% (inactive)
23,CCN(CCN(C)C)C(=O)C1CCN(S(=O)(=O)c2c(C)noc2/C=C/c2ccccc2F)CC1,0.04% (inactive)

# Source: PubChem BioAssay AID1621 (Southern Research Specialized Biocontainment Screening …, 2009)
